Source: PubChem (National Center for Advancing Translational Sciences (NCATS))
Rows were chosen to be rich in hits. Some 4.2% of all compounds tested hit in one or more screens of this group.
SW480 rerep: A quantitative high throughput screen for small molecules that induce DNA re-replication in SW480 colon adenocarcinoma cells. AID 624297, 2012. actives 1.8% (n = 340,000). SW480 DNA re-replication, Hoechst DNA content imaging, 48 h. Potency, µM (highest dose often 46.1 µM), without a hit: top-dose re-replication activation, usual class: activators; further: % of control where 0% means no effect; nearly all actives have a fitted effect of over 55% in size
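Quantitative HTS format with DMSO vehicle controls; 48 hr drug incubation at 37 C, then 40 min Hoechst staining and scanning imager measurement at 405 nm excitation.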
a7 integrin act: qHTS for Activators of Integrin-Mediated Alleviation for Muscular Dystrophy | Potency, µM (highest dose often 38.3 µM), without a hit: at the highest dose activation, actives largely listed as activators | actives 0.064% (n = 350,000) | AID 624291, 2012 | alpha7betagal myoblasts, beta-gal FDG fluorescence, 48 h;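 further: 100% = response of the positive control SU9516; nearly all actives have a fitted effect of over 60% in size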
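alpha7betagal+/- myoblasts (passage 13, 250/well) treated 48 h at 37C with compounds at 1:260 dilution of DMSO stock. Lysed, then beta-galactosidase activity read as FDG fluorescence (ex 480/em 540) after 30 min, with pre-read for autofluorescence.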
Mito fusion yeast: qHTS Assay for Small Molecule Inhibitors of Mitochondrial Division or Activators of Mitochondrial Fusion; AID 485298, 2010; S. cerevisiae fusion-defective mutant growth rescue, CellTiterGlo 48 h; actives 0.23% (n = 320,000); Potency, µM (top dose mostly 46.1 µM), for the others: top-dose growth rescue (activation), actives largely listed as activators; further: % of control where 0% means no effect; nearly all actives have a fitted effect of over 45% in size
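Compounds are tested for their ability to restore growth of mitochondrial fusion-defective yeast strains at non-permissive 37C in YPEG medium over 48 hours. Viability is quantified by luciferase luminescence.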
MCF10A rerep: A quantitative high throughput screen for small molecules that induce DNA re-replication in MCF 10a normal breast cells | AID 624296, 2012 | actives 2.9% (n = 350,000) | Potency, µM (highest dose often 46.1 µM), for inactives: top-dose activity, positive = re-replication, actives largely listed as activators | MCF 10A DNA re-replication, Hoechst nuclear intensity, 48 h; further: % of control where 0% means no effect; nearly all actives have a fitted effect of over 50% in size
AT treatment: qHTS Assay for Identifying a Potential Treatment of Ataxia-Telangiectasia; actives 0.19% (n = 320,000); Potency, µM (doses to about 57.5 µM), inactives show top-dose activation, most hits filed as activators; F2112 A-T fibroblasts, KAP-1 phosphorylation AlphaLISA; neocarzinostatin DNA damage 30 min before lysis; AID 485349, 2010; further: % of control where 0% means no effect; nearly all actives have a fitted effect of over 45% in size
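hTERT-immortalized A-T patient fibroblasts (F2112), 500 cells/well in OPTI-MEM, 1% FBS, got compounds for 60 min, then NCS for 30 min at 37C. Lysates were then assayed for phospho-KAP-1 by AlphaLISA (anti-pKAP1 donor, anti-KAP1 acceptor beads), 6 hr at 25C.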
* = called active by the depositor. The call rests on the fitted dose curve; in most records, active means well fitted activation curve with a large enough effect; inconclusive means small, poorly fitted or top-dose-only effect; inactive means no such curve, though single readings can be large or run the other way. Potency means the concentration at half of the fitted maximal effect.

How did CC(C)(C)NCC(=Cc1ccccc1)C(=O)c1ccccc1 do in these assays?
SW480 rerep: 5.2µM*; a7 integrin act: -48%; MCF10A rerep: 1.8µM*

How did CCOC(=O)c1c(NC(=O)c2ccc(Cl)s2)sc(C)c1C do in these assays?
SW480 rerep: inconclusive; a7 integrin act: 28%; Mito fusion yeast: 2%; MCF10A rerep: inconclusive; AT treatment: -7%

Results for c1ccc(-n2ncc3c(NCCCN4CCOCC4)ncnc32)cc1 ?
SW480 rerep: -15%; a7 integrin act: 11%; Mito fusion yeast: 1%; MCF10A rerep: 7%; AT treatment: -1%

How did CCOC(=O)C1=C(C)NC(SC)=C(C#N)C1CC(C)C (stereo not drawn) do in these assays?
SW480 rerep: 7.3µM*; a7 integrin act: -31%; Mito fusion yeast: 5%; MCF10A rerep: inconclusive; AT treatment: -31%

Results for NC[C@@H]1O[C@H](C23CC4CC(CC(C4)C2)C3)Cc2c1ccc(O)c2O ?
SW480 rerep: inconclusive; Mito fusion yeast: inconclusive; MCF10A rerep: 7%; AT treatment: -3%

What do the screens show for `O=C(CCS(=O)(=O)c1ccc(F)cc1)Nc1nccs1`?
a7 integrin act: -41%

What do the screens show for `C=C[C@@H]1c2ccccc2N(S(=O)(=O)c2ccc(C)cc2)[C@H](c2ccc(OC(C)=O)cc2)C1(C#N)C#N`?
SW480 rerep: inconclusive; a7 integrin act: -39%; Mito fusion yeast: inconclusive; MCF10A rerep: inconclusive; AT treatment: 14%

What do the screens show for `Cc1cnc(C(=O)N2CCc3c([nH]c4ccccc34)C2c2ccc(F)cc2)cn1` (stereo not drawn)?
SW480 rerep: 13%; a7 integrin act: -7%; Mito fusion yeast: 4%; MCF10A rerep: 4%; AT treatment: 14%

What do the screens show for `COc1cc(Cc2cc(OC)c(O)c(OC)c2)cc(OC)c1O`?
a7 integrin act: -19%

Results for O=C(CSc1nnc(N2CCCC2)n1-c1ccccc1Cl)N1CCN(c2ccccn2)CC1 ?
SW480 rerep: -11%; a7 integrin act: -2%; Mito fusion yeast: -2%; MCF10A rerep: -1%; AT treatment: -3%

Results for Cc1ccc(C)c(-c2csc(Nc3ncccn3)n2)c1 ?
SW480 rerep: -1%; a7 integrin act: 13%; Mito fusion yeast: 8%; MCF10A rerep: 0%; AT treatment: 3.2µM*

What do the screens show for `CN(C)CCCNc1cc(Cl)c(S(=O)(=O)N2CCCCC2)cc1C(=O)O`?
SW480 rerep: -3%; a7 integrin act: 9%; Mito fusion yeast: 0%; MCF10A rerep: 2.6µM*

What do the screens show for `Cc1cccc(-c2nc(=S)c3c(n2Cc2ccco2)CCCC3)c1`?
SW480 rerep: inconclusive; a7 integrin act: -5%; Mito fusion yeast: -8%; MCF10A rerep: 16%; AT treatment: -8%

Results for CCn1nc(NC(=O)Cc2ccc(OC)cc2)c2cc3cccc(C)c3nc21 ?
SW480 rerep: inconclusive; a7 integrin act: -1%; Mito fusion yeast: 3%; MCF10A rerep: 4.1µM*; AT treatment: 23%

Results for COCCn1c(=S)[nH]c2cc(C(=O)NC3CCCC(C)C3C)ccc2c1=O (stereo not drawn) ?
a7 integrin act: 21%

Results for N#C[C@H]1C(O)C(O)c2ccccc2N1C(=O)c1ccccc1 (stereo partly drawn) ?
SW480 rerep: -7%; a7 integrin act: -26%; MCF10A rerep: -4%

How did NNC(=O)c1sc2nc(N3CCOCC3)c3c(c2c1N)CCCC3 do in these assays?
SW480 rerep: 16µM*; a7 integrin act: -46%; Mito fusion yeast: 5%; MCF10A rerep: 21µM*; AT treatment: 2%

Results for CC1CN(C(=O)Cn2c(=O)oc3ccccc32)CC(C)O1 (stereo not drawn) ?
SW480 rerep: -8%; a7 integrin act: 3%; Mito fusion yeast: -2%; MCF10A rerep: 0%; AT treatment: 1%

Results for Cc1ccc(NC(=S)NNC(=O)CCn2cc(C)cn2)cc1 ?
SW480 rerep: 9.2µM*; a7 integrin act: -3%; Mito fusion yeast: -1%; MCF10A rerep: 2%; AT treatment: -1%

What do the screens show for `COc1ccc(NS(=O)(=O)c2cc(OC)ccc2OC)cc1`?
SW480 rerep: -6%; a7 integrin act: 2%; MCF10A rerep: 1%

What do the screens show for `CC(C)c1ccc(OCc2nc(-c3ccccn3)no2)c(Br)c1`?
SW480 rerep: -1%; a7 integrin act: -25%; Mito fusion yeast: 10%; MCF10A rerep: 15µM*; AT treatment: 1%

Results for Cc1nn(-c2ccccc2)c(C)c1/C=N/NC(=O)c1cc(-c2cccs2)[nH]n1 ?
SW480 rerep: 0.65µM*; a7 integrin act: -29%; Mito fusion yeast: 6%; MCF10A rerep: 29%; AT treatment: -2%

Results for COc1cc(C(c2c(C)[nH][nH]c2=O)c2c(C)[nH][nH]c2=O)ccc1OC(=O)c1cccc([N+](=O)[O-])c1 ?
SW480 rerep: -11%; a7 integrin act: 10%; Mito fusion yeast: -5%; MCF10A rerep: -4%; AT treatment: -4%

Results for Cc1ccc(S(=O)(=O)N2CCCN(C)c3nc4ccccc4nc32)cc1 ?
SW480 rerep: inconclusive; a7 integrin act: 23%; Mito fusion yeast: 19%; MCF10A rerep: 23µM*; AT treatment: 3%

What do the screens show for `COc1ccc(OCCCn2ccnc2)cc1`?
SW480 rerep: -3%; a7 integrin act: 1%; Mito fusion yeast: -21%; MCF10A rerep: 3%; AT treatment: 3.2µM*

How did COc1ccccc1COC(=O)C(NC(=O)c1ccc(C)cc1)C(C)C (stereo not drawn) do in these assays?
SW480 rerep: -51%; a7 integrin act: 4%; Mito fusion yeast: 25%; MCF10A rerep: 10%; AT treatment: -7%

How did O=C1NC(=O)c2cc(Br)cc3cccc1c23 do in these assays?
SW480 rerep: 8%; a7 integrin act: 5%; Mito fusion yeast: -4%; MCF10A rerep: -6%; AT treatment: 0%

How did Cc1ccc(-c2nc3ncccc3o2)cc1NC(=O)c1ccc([N+](=O)[O-])o1 do in these assays?
SW480 rerep: 2.1µM*; a7 integrin act: -42%; Mito fusion yeast: 12%; MCF10A rerep: 2.3µM*; AT treatment: 2%
